Screens deposited in PubChem BioAssay by several laboratories.
An excerpt weighted towards active compounds, which were near 1% of everything screened.
Efflux pump inh = inhibitors of Candida efflux pumps in yeast, primary screen, S. cerevisiae, Nile Red, multiplex. S. cerevisiae Candida pump triplex. inhibition, % at 10 µM. 330,000 compounds, 0.44% hits;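 active = plate passing quality check with inhibition over a set limit, or well fluorescence over plate mean plus 4 SD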;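 note: Nile Red retained in pooled yeast measured as flow cytometry median fluorescence; higher means more Nile Red kept so more efflux inhibition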
NPR1 activator = GC-A stimulated cGMP production enhancers – HEK293 GC-A cells, cGMP TR-FRET, EC30 ANP, primary screen. 370,000 compounds, 0.14% hits. Atrial natriuretic peptide receptor 1 (Homo sapiens), P16066. 0% at EC30 ANP, 100% saturating ANP. activation, % at 10 µM. AID 1671463, 2021; in the data active = activation above about 40%
A1 inh = caspase 3/7 activation in MEF A1-2A-BIM cells, primary screen, A1 inhibitor project, cell-based, luminescence, HTS; Caspase-Glo 3/7 luminescence, 3 h; percent of clofoctol response, vehicle zero; caspase activation, % (no concentration beside the values); 330,000 compounds, 0.066% hits; AID 2462, 2010;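 active = over half of replicate activation scores above 10%, or exactly half above 10 with the replicate mean above 10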
NPR2 activator = human GC-B receptor activators, primary screen, HEK293 GC-B cells, cGMP TR-FRET, EC30 CNP; Atrial natriuretic peptide receptor 2 (Homo sapiens), P20594; 0% at EC30 CNP, 100% saturating CNP; activation, % at 10 µM; 370,000 compounds, 0.11% hits;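 active = activation at 10 µM reaching about 35% in either raw or pattern-adjusted values, limit read from the data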
Target sequence (P20594 whole entry, looked up): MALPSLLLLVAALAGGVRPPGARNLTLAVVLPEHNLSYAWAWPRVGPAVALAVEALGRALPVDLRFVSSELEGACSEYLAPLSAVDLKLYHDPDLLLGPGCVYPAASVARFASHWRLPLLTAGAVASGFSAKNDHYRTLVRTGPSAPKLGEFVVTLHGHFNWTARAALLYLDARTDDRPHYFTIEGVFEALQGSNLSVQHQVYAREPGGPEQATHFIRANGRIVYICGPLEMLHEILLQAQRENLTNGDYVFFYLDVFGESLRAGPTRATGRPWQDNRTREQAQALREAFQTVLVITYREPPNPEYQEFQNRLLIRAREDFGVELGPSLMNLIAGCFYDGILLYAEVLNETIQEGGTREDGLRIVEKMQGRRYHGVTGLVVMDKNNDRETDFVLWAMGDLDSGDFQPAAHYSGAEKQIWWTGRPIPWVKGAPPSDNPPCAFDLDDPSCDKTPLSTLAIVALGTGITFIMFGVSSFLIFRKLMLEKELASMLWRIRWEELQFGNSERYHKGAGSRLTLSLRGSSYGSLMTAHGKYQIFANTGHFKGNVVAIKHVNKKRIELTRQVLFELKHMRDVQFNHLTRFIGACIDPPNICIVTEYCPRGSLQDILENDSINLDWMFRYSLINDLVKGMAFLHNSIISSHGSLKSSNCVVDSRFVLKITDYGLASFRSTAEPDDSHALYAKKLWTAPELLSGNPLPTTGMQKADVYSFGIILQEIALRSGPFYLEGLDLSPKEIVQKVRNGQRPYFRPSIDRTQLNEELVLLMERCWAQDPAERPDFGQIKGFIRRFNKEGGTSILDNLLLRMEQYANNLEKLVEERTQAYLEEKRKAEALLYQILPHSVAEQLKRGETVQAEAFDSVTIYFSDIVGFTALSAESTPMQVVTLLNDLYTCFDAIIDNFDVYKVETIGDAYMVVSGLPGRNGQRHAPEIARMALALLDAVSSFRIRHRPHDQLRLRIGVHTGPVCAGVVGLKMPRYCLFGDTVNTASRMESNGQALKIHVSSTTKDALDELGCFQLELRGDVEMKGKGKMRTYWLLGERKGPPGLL
HSV replic up = enhancers of HSV replication in host cells, fold increase, host cell viability; HSV replication augmentation in cells; maximum fold increase; 220,000 compounds, 0.005% hits; in the data active = maximum fold increase above about 1.5; tested in PC3 cells
H9c2 TAG inh = inhibitors of triacylglycerol accumulation, primary screen, cell-based, uHTS, fluorescence, H9c2. H9c2 cells, Nile Red lipid (TAG) fluorescence; cells loaded with 200 µM oleic acid. inhibition, % at 12.5 µM. 230,000 compounds, 0.66% hits. AID 651582, 2012;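 active = pattern-corrected inhibition of lipid staining of at least 50% with the nuclear-stain viability signal not falling by more than 50%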
Yeast cmpd fluor = compound fluorescence in yeast efflux pump counter-screen | 1,700 compounds, 4% hits | S. cerevisiae AD/pABC3, flow cytometry | AID 588517 | shares compounds with Efflux pump inh | fluorescence ratio to DMSO, % at 10 µM;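 active = fluorescence ratio to DMSO above its plate's cutoff, the plate mean ratio plus 5 SD, cut at about 210% in these data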;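 note: unstained yeast with no Nile Red so the signal is compound autofluorescence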
Mdr1 pump inh = inhibitors of Candida albicans Mdr1 efflux, confirmation, flow cytometry, singleplex, Cherry Pick1 set; inhibition, % at 10 µM; S. cerevisiae AD/CaMDR1, Nile Red efflux; AID 588518, 2011; 1,700 compounds, 1% hits; shares compounds with Efflux pump inh; in the data active = inhibition above about 26%;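 note: higher means more Nile Red retained so more efflux inhibition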
CaCdr2 efflux inh = inhibitors of Candida albicans Cdr2 efflux pump, confirmation, S. cerevisiae AD/CaCDR2, flow cytometry, cherry pick 1, singleplex; shares compounds with Efflux pump inh; Nile Red retention; Nile Red retention ratio vs DMSO, % at 10 µM; 1,700 compounds, 4% hits; AID 588520, 2011; in the data active = Nile Red retention ratio vs DMSO above about 190%;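 note: higher ratio means more blocking of Cdr2 efflux of the dye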
Cdr1 pump inh = inhibitors of Candida albicans Cdr1 efflux pump, confirmation, S. cerevisiae AD/CaCDR1, flow cytometry, cherry pick 1, singleplex; shares compounds with Efflux pump inh; Nile Red efflux; inhibition, % at 10 µM; 1,700 compounds, 1% hits; AID 588522, 2011;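 active = inhibition above the screen-wide mean plus twice its standard deviation, cut at about 32% in these data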
Each line names hits and unclear results; the compound was inactive in the other large screens (follow-up assays come after a bar, where shown).

COC(=O)[C@]1(C#N)CC(=O)N(CC(C)C)[C@@H]1c1ccccc1	none (no result: Efflux pump inh, A1 inh, HSV replic up, H9c2 TAG inh)
COc1ccc(OC)c2sc(N3CCCCC3)nc12	Efflux pump inh 1.1 | Yeast cmpd fluor inactive | Mdr1 pump inh inactive | CaCdr2 efflux inh inactive | Cdr1 pump inh inactive
COc1ccc(-c2nc(NC(=O)CSc3nnc(C)s3)ns2)cc1	Efflux pump inh 0.8 (no result: H9c2 TAG inh) | Yeast cmpd fluor inactive | Mdr1 pump inh inactive | CaCdr2 efflux inh inactive | Cdr1 pump inh inactive
CCC(Sc1nc2ccccc2[nH]1)C(=O)Nc1ccc(NC(C)=O)cc1 (centres undefined)	Efflux pump inh 0.7 | Yeast cmpd fluor inactive | Mdr1 pump inh inactive | CaCdr2 efflux inh inactive | Cdr1 pump inh inactive
CCOC(=O)c1ccc(NC(=O)CSc2nnc(-c3cccc(C)c3)n2C)cc1	none (no result: Efflux pump inh, A1 inh, HSV replic up, H9c2 TAG inh)
CC1CC(C)CN(S(=O)(=O)c2cc(C(=O)O)c(Cl)s2)C1 (centres undefined)	Efflux pump inh 9.7 (no result: H9c2 TAG inh) | Yeast cmpd fluor inactive | Mdr1 pump inh inactive | CaCdr2 efflux inh inactive | Cdr1 pump inh inactive
Cc1cccc(C#CC2=CC(=O)CC(C)(C)C2)c1	none (no result: Efflux pump inh, A1 inh, HSV replic up)
O=C(O)CC1(CC(=O)NCc2ccc(C(F)(F)F)cc2)CCCCC1	none
COC(=O)c1ccc(CNC(=O)COC(=O)CCC2CCCC2)cc1	Efflux pump inh 17 (no result: H9c2 TAG inh) | Yeast cmpd fluor inactive | Mdr1 pump inh inactive | CaCdr2 efflux inh inactive | Cdr1 pump inh inactive
CN1C(=O)c2cc(NC(=O)Nc3ccccc3)ccc2OC[C@H]2O[C@@H](CC(=O)NC3Cc4ccccc4C3)CC[C@@H]21	none (no result: Efflux pump inh, A1 inh, HSV replic up, H9c2 TAG inh)
CN1/C(=C\C=C2/SC(=S)NC2=O)C(C)(C)c2ccccc21	Efflux pump inh 0.8 (no result: HSV replic up) | Yeast cmpd fluor inactive | Mdr1 pump inh inactive | CaCdr2 efflux inh inactive | Cdr1 pump inh inactive
CCOC(=O)[C@]12CCCC=C1N(CCCOC)C(=O)[C@@H]2CC(=O)NCC12CC3CC(CC(C3)C1)C2	none (no result: Efflux pump inh, A1 inh, HSV replic up, H9c2 TAG inh)
COC(=O)C1CN(Cc2cn(Cc3ccc(OC)cc3)nn2)CCS(=O)(=O)N1Cc1ccc(C)cc1 (centres undefined)	none (no result: Efflux pump inh, A1 inh, HSV replic up, H9c2 TAG inh)
COc1ccc(C(=O)Nc2sc3c(c2C#N)CCN(C(C)=O)C3)cc1	Efflux pump inh 0.8 | Yeast cmpd fluor inactive | Mdr1 pump inh inactive | CaCdr2 efflux inh inactive | Cdr1 pump inh inactive
C=CCN(C(=O)[C@@H](C1CC1)[C@@H](O)c1ccc(Cl)cc1)c1ccccc1	none (no result: Efflux pump inh, A1 inh, HSV replic up, H9c2 TAG inh)
Cc1ccc(SCC(=O)N(Cc2nc(-c3ccccc3)no2)C(C)C)cc1	Efflux pump inh 1.5 | Yeast cmpd fluor inactive | Mdr1 pump inh inactive | CaCdr2 efflux inh inactive | Cdr1 pump inh inactive
O=C(COc1cc(Cl)ccc1Cl)Nc1nnc(C2CC2)s1	none (no result: HSV replic up)
Cc1ccc(-c2cc(C(F)(F)F)n3nc(C(=O)N4CCN5CCCC5C4)cc3n2)cc1 (centres undefined)	none (no result: HSV replic up, H9c2 TAG inh)
CC(C)NC(=O)Nc1cccc2c1O[C@H](CN(C)S(=O)(=O)c1ccc(F)cc1)[C@@H](C)CN([C@H](C)CO)C2=O	none (no result: A1 inh, HSV replic up) | Yeast cmpd fluor inactive | Mdr1 pump inh inactive | CaCdr2 efflux inh inactive | Cdr1 pump inh inactive
Cn1c(N/N=C2\CCCc3ccccc32)nc2c1c(=O)n(Cc1ccccc1)c(=O)n2C	none
COc1ccc(C(=O)CSc2nnc(CNc3ccc(C)cc3C)n2Cc2ccco2)cc1	Efflux pump inh 1.1 | Yeast cmpd fluor inactive | Mdr1 pump inh inactive | CaCdr2 efflux inh inactive | Cdr1 pump inh inactive
O=C(Cn1cncn1)N/N=C/c1ccc(Cl)cc1	Efflux pump inh 9.7 (no result: H9c2 TAG inh) | Yeast cmpd fluor inactive | Mdr1 pump inh inactive | CaCdr2 efflux inh inactive | Cdr1 pump inh inactive
Cc1onc(-c2c(F)cccc2Cl)c1C(=O)NC(=S)NC1CCS(=O)(=O)C1 (centres undefined)	Efflux pump inh 6.5 (no result: HSV replic up, H9c2 TAG inh) | Yeast cmpd fluor inactive | Mdr1 pump inh inactive | CaCdr2 efflux inh inactive | Cdr1 pump inh inactive
O=S1(=O)CC2c3ccccc3CCN2CN1Cc1ccccc1 (centres undefined)	none (no result: Efflux pump inh, A1 inh, HSV replic up, H9c2 TAG inh)
O=C(/C=C/c1cccs1)N1CCC2(CC1)Oc1ccc(Cl)cc1C(=O)C21CC(c2ccc(Cl)cc2)=NO1 (centres undefined)	none
COC(=O)c1c(NC(=O)c2ccco2)sc2c1CCN(C(C)=O)C2	Efflux pump inh 1.1 (no result: HSV replic up, H9c2 TAG inh) | Yeast cmpd fluor inactive | Mdr1 pump inh inactive | CaCdr2 efflux inh inactive | Cdr1 pump inh inactive
COC(=O)[C@]12C[C@H](CC(=O)N3CCN(C(=O)C4CC4)CC3)C(=O)N(Cc3ccco3)C1=C[C@H](COCc1ccccc1)O[C@@H]2C	none (no result: Efflux pump inh, A1 inh, HSV replic up, H9c2 TAG inh)
CC(C)n1cc(/C=C2\NC(=O)N(c3cccc(Cl)c3)C2=O)c2ccccc21	none (no result: H9c2 TAG inh)
c1ccc(C2Nc3ccccc3-c3nc4ccccc4n32)cc1 (centres undefined)	none
CC(=O)c1c(COC(=O)c2ccccc2)nc2ccccc2[n+]1[O-]	Efflux pump inh 1.8 | Yeast cmpd fluor inactive | Mdr1 pump inh inactive | CaCdr2 efflux inh inactive | Cdr1 pump inh inactive
CCOc1ccc(NC(=O)CSc2nnc(Cc3cccn3C)n2-c2ccc(F)cc2)cc1	none | Yeast cmpd fluor inactive | Mdr1 pump inh inactive | CaCdr2 efflux inh inactive | Cdr1 pump inh inactive
C/C(=N\NC(=O)Cc1cccs1)c1ccco1	none (no result: Efflux pump inh, A1 inh, HSV replic up, H9c2 TAG inh)
CSc1cc(-c2ccccc2)n(C)c(=O)c1C#N	none
O=C(O)CCN1C(=O)/C(=C\c2ccc(-c3nc4ccccc4s3)o2)SC1=S	Efflux pump inh 0.9, HSV replic up inconclusive (no result: NPR1 activator, NPR2 activator) | Yeast cmpd fluor inactive | Mdr1 pump inh inactive | CaCdr2 efflux inh active | Cdr1 pump inh 56
O=C(COc1ccc(S(=O)(=O)N2CCCC2)cc1)NCc1ccco1	none (no result: NPR1 activator, NPR2 activator)
